# “And” between values parts separate entries of the source, which are not always exact repeats. Equal entries are not always repeated. Unmarked numbers belong to inactive results. Records with an inconclusive call do not appear. The source made the active and inactive calls. Unless noted, calls come from the whole dose curve; as a rule, active = well fitted curve in the direction sought with a large enough effect; inconclusive = small, poorly fitted or top-dose-only effect, or another doubt; inactive = no such curve, though single readings can be large; an effect the other way counts as inactive or inconclusive.
# Key:
# [1] = molecular target: Cytochrome P450 1A2 (Homo sapiens) (UniProt P05177); experiment: p450-cyp1a2 (AID 410; calls by dose curve; note: potency is the fitted concentration of half-maximal effect)
# Outline: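 Luminescent readout of luciferin formed from Luciferin-ME by human CYP1A2; data normalized against complete inhibition by 57 uM furafylline. Enzyme 20nM, substrate 100uM at Km, 100mM KPO4 buffer, 60 min reaction at room temperature.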
# [2] = NFAT Signaling Pathway (AID 444; active = well fitted curve in either direction with a large enough effect, not every such curve was filed as active;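 note: carbachol stimulus at about its EC50 of 1 µM final; % is set by controls: 0 for no effect and ±100 for the full control effect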); settings: Jurkat NFAT-bla M1, carbachol, beta-lactamase ratio, 5 h; at 38 µM (top of the series)
# Outline: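 Read-out: CCF4 FRET ratio (460 nm/530 nm) after 1 h RT dye loading, used for %activity and AC50 from titration series. Cells: Jurkat NFAT-β-lactamase/M1 line, treated with compound plus 1 uM carbachol for 5 h, 37 °C.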
# [3] = Stat Signaling Pathway (AID 446; active = well fitted curve in either direction with a large enough effect, not every such curve was filed as active;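 note: ME-180 cervical cancer cells given 40 pM IL-6 alongside compound; SIE-controlled beta-lactamase reporter measured as 460/530 nm FRET emission ratio; % is set by controls: 0 for no effect and ±100 for the full control effect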); settings: ME-180 SIE beta-lactamase reporter, IL-6 stimulated, 5 h; at 38 µM (top of the series)
# Outline: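 ME-180 SIE-bla cells; overnight plating; cpd + IL-6 40 pM, 5 h, 37 C; LiveBLAzer 2.5 h RT; 460/530 nm emission ratio. Normalized to 300 pM IL-6 and 125 nM JAK inhibitor controls.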
# [4] = molecular target: Glucocorticoid receptor (Homo sapiens) (UniProt P04150); experiment: GR-GFP Redistribution (AID 450;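 active = compounds whose dose series gives a full or clear partial fitted curve of increased nuclear translocation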; note: potency is the fitted concentration of half-maximal effect); settings: U2OS GR-GFP nuclear translocation, laser cytometry, 2 h
# [5] = molecular target: Glucocorticoid receptor (Homo sapiens) (UniProt P04150); experiment: GR-EFC Redistribution (AID 451; calls by dose curve; note: potency is the fitted concentration of half-maximal effect); settings: CHO-K1 GR-EFC translocation, beta-gal luminescence, 2 h
# Outline: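 Translocation of GR-ED fusion to nuclear EA restores b-gal, read by luminescence after 1 h room-temperature detection. Engineered CHO-K1 biosensor cells, 1,000/well, exposed 2 h at 37 C to titrations up to 46 uM final.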
# [6] = molecular target: Mitogen-activated protein kinase 10 (Mus musculus) (UniProt Q61831); experiment: JNK3 AlphaScreen Assay (AID 530; active = well fitted curve in either direction with a large enough effect, not every such curve was filed as active;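 note: kinase came from lysate of stimulated human HepG2 cells; potency is the fitted concentration of half-maximal effect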)
# Outline: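 Compound titrations were preincubated 15 minutes at room temperature with substrate, antibody and pre-activated JNK3-containing HepG2 lysate. Reactions were started with 10 uM ATP and stopped with EDTA-containing bead buffer for AlphaScreen detection.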
# [7] = molecular target: Guanine nucleotide-binding protein G(i) subunit alpha-1 (Homo sapiens) (UniProt P63096); experiment: qHTS Assay for Inhibitors of RGS12 GoLoco Motif Activity (Green Fluorophore) (AID 879);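 note: 0% = labeled peptide with Gαi1 and full inhibition = labeled peptide alone without protein; negative values mean loss of peptide binding seen as reduced polarization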
# Outline: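 Fluorescence polarization assay: 50 nM Gαi1 with 10 nM FITC-labeled RGS12 GoLoco peptide in 10 mM Tris pH 7.5, 150 mM NaCl, 0.1 mM GDP, 0.05% NP40, 10 min at room temperature with compound.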
# [8] = molecular target: Cytochrome P450 3A4 (Homo sapiens) (UniProt P08684); experiment: qHTS Assay for Inhibitors and Substrates of Cytochrome P450 3A4 (AID 884); note: potency is the fitted concentration of half-maximal effect; nearly all actives have a fitted effect of over 50% in size
# Outline: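 20 nM human CYP3A4 with 25 uM Luciferin-PPXE (at KM) in 200 mM KPO4, preincubated 10 min with compound; NADPH regeneration started a 60 min RT reaction. Luciferin detected by luminescence, normalized to 57 uM ketoconazole as full inhibition.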
# [9] = molecular target: Cytochrome P450 3A4 (Homo sapiens) (UniProt P08684); experiment: qHTS Assay for Activators of Cytochrome P450 3A4 (AID 885); note: nearly all actives have a fitted effect of over 65% in size
# Outline: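 20nM CYP3A4 + 25uM Luciferin-PPXE (=KM), 200mM KPO4; cpd 10 min RT; NADPH regen, 60 min RT; stop w/ detection buffer, 20 min; luminescence. Normalized to 57 uM ketoconazole.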
# [10] = molecular target: Cytochrome P450 2D6 (Homo sapiens) (UniProt P10635); experiment: qHTS Assay for Inhibitors and Substrates of Cytochrome P450 2D6 (AID 891); note: potency is the fitted concentration of half-maximal effect; nearly all actives have a fitted effect of over 60% in size
# Outline: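 Human CYP2D6 (5 nM) with 30 uM Luciferin-ME EGE (at Km) in 100 mM KPO4, compound preincubated 10 min, then NADPH regeneration system for 60 min at room temperature. Luciferin read by luminescence; normalized to 1.43 uM quinidine.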
# [11] = molecular target: Cytochrome P450 2C19 (Homo sapiens) (UniProt P33261); experiment: qHTS Assay for Inhibitors and Substrates of Cytochrome P450 2C19 (AID 899); note: potency is the fitted concentration of half-maximal effect; nearly all actives have a fitted effect of over 60% in size
# Outline: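 Luminescence readout of luciferin formed from 10uM Luciferin-H EGE (KM level) by 5 nM CYP2C19 in 50mM KPO4. 60 min NADPH-driven reaction at 37C after 10 min compound preincubation; data scaled to 57uM ketoconazole inhibition.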
# [12] = molecular target: Pyruvate kinase PKM (Homo sapiens) (UniProt P14618); experiment: qHTS Assay for Inhibitors of Human Muscle Pyruvate Kinase (AID 958); settings: purified human PKM enzyme activity
# Outline: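 ATP production by PKM2 detected via luciferase luminescence after 1 h room-temperature reaction (0.1 nM enzyme, PEP at Km 0.5 mM, ADP 0.1 mM, pH 7.2 imidazole buffer). Inhibition scaled to no-enzyme control; activation referenced to 0.3 nM enzyme wells.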
# [13] = molecular target: Pyruvate kinase (Leishmania mexicana) (UniProt Q27686); experiment: qHTS Validation Assay for Activators of Leishmania Mexicana Pyruvate Kinase (AID 959)
# Outline: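 Read-out: luminescence from PKLight stop/detection reagent, data normalized to DMSO. Reaction: 0.2 nM E451W LmPYK, 0.5 mM PEP, 0.1 mM ADP, pH 7.2, 1 h room temperature.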
# [14] = molecular target: Alpha-galactosidase A (Homo sapiens) (UniProt P06280); experiment: Counterscreen for Glucocerebrosidase Inhibitors: qHTS Assay for Human alpha-Galactosidase at pH 4.5 (AID 992); note: 0% is about no effect
# Outline: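 Enzyme at 2 nM final was combined with compound (0.7 nM to 77 uM) and 80 uM 4-methylumbelliferyl alpha-D-galactopyranoside in 50 mM citric acid, 0.005% Tween-20, pH 4.5. After 20 min at room temperature, fluorescence was read (Ex 365/Em 440 nm); AC50 came from Hill fits.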
# [15] = molecular target: alpha-glucosidase (Oryza sativa, rice) (UniProt Q653V4); experiment: Counterscreen for Glucocerebrosidase Inhibitors: qHTS Assay for Rice alpha-Glucosidase at pH 5.0 (AID 997);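 note: 0% = full activity with enzyme and -100% = basal without enzyme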
# Outline: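 Rice alpha-glucosidase (4 nM final) with 400 uM 4-methylumbelliferyl-alpha-D-glucopyranoside in citrate buffer pH 5.0, 20 min at room temperature, stopped at pH 10; fluorescence 365/440 nm, compounds 0.7 nM–77 uM, AC50 from Hill fits.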
# [16] = molecular target: DNA repair nuclease/redox regulator APEX1 (Homo sapiens) (UniProt P27695); experiment: qHTS Validation Assay for Inhibitors of the Human Apurinic/apyrimidinic Endonuclease 1 (APE1) (AID 1705;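 note: TAMRA fluorescence gain over two minutes as APE1 cuts a quenched THF abasic duplex; % is set by controls: 0 for no effect and ±100 for the full control effect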)
# Outline: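 Substrate: 50 nM final fluorophore/quencher THF-abasic duplex. Enzyme preincubated with compounds 15 min, RT. Progress derived from fluorescence difference, third minus first kinetic read.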
# [17] = qHTS for differential inhibitors of proliferation of Plasmodium falciparum line 7G8 (AID 1815);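 note: potency is the fitted concentration of half-maximal effect; parasite growth measured after three days of incubation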
# [18] = qHTS for differential inhibitors of proliferation of Plasmodium falciparum line GB4 (AID 1816); settings: Potency: Plasmodium falciparum GB4 proliferation inhibition;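 note: potency is the fitted concentration of half-maximal effect; parasite growth measured after 72 h incubation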
# [19] = qHTS for differential inhibitors of proliferation of Plasmodium falciparum line 3D7 (AID 1876); note: potency is the fitted concentration of half-maximal effect
# Chain of Glucocorticoid receptor (Homo sapiens) (P04150 whole entry, looked up, the tested form may be a part): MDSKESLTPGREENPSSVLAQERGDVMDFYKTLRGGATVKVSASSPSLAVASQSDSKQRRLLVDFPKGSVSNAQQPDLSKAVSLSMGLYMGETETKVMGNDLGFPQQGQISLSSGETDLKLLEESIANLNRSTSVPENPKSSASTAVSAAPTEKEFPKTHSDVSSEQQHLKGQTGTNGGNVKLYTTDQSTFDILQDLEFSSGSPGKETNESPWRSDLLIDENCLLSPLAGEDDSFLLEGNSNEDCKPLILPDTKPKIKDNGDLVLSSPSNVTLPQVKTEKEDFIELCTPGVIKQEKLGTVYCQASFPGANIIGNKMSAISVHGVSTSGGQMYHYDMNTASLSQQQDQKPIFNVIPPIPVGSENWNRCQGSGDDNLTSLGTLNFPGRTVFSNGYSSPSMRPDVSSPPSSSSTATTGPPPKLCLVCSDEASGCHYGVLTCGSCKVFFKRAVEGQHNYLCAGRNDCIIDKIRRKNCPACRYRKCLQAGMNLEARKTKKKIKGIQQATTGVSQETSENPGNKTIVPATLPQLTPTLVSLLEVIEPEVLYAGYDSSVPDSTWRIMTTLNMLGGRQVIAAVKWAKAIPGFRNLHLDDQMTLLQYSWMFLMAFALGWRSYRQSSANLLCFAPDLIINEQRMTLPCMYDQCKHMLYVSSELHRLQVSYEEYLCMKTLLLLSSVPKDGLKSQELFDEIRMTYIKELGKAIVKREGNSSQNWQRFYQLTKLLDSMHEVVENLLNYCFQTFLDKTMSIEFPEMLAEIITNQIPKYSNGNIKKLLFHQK
# Chain of Cytochrome P450 3A4 (Homo sapiens) (P08684 whole entry, looked up): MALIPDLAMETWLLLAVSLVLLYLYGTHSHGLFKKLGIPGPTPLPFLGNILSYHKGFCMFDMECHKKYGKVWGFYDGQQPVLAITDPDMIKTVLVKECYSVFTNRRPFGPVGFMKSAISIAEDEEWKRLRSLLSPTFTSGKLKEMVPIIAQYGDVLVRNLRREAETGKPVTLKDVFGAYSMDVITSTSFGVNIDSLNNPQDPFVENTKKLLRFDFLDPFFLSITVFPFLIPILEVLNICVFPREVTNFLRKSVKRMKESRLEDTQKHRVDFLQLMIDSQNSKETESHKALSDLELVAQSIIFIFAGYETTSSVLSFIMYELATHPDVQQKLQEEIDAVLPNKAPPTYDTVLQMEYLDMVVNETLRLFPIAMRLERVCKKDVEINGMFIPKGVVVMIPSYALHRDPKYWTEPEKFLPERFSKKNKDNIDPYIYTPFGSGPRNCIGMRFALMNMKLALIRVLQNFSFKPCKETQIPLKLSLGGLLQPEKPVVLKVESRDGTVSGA
# Chain of Cytochrome P450 1A2 (Homo sapiens) (P05177 whole entry, looked up): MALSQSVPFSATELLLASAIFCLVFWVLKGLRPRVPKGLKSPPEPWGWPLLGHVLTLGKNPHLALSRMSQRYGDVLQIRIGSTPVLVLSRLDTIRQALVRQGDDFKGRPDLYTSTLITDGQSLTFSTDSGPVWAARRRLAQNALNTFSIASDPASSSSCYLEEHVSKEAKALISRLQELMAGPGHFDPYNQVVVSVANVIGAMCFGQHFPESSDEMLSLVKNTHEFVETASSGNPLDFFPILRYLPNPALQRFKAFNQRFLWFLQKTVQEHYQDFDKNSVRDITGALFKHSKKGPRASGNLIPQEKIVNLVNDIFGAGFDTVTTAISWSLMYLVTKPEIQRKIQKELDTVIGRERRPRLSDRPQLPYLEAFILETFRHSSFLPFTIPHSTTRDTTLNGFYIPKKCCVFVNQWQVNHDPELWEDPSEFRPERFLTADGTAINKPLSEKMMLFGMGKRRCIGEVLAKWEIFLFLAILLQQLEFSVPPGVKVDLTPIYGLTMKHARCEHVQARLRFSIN
# Chain of Cytochrome P450 2C19 (Homo sapiens) (P33261 whole entry, looked up): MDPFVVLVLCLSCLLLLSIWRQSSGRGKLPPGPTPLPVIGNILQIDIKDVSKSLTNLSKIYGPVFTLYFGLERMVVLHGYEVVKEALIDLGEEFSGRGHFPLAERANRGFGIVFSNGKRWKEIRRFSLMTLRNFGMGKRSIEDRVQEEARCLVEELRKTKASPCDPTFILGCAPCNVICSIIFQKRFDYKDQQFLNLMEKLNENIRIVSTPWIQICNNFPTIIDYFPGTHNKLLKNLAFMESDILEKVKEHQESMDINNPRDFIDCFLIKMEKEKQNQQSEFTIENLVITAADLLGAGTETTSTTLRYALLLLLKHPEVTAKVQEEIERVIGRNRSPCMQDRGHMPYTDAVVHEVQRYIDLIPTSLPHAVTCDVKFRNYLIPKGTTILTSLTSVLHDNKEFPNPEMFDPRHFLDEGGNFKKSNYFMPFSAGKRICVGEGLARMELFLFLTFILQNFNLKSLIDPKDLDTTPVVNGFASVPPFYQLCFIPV
# Chain of Alpha-galactosidase A (Homo sapiens) (P06280 whole entry, looked up): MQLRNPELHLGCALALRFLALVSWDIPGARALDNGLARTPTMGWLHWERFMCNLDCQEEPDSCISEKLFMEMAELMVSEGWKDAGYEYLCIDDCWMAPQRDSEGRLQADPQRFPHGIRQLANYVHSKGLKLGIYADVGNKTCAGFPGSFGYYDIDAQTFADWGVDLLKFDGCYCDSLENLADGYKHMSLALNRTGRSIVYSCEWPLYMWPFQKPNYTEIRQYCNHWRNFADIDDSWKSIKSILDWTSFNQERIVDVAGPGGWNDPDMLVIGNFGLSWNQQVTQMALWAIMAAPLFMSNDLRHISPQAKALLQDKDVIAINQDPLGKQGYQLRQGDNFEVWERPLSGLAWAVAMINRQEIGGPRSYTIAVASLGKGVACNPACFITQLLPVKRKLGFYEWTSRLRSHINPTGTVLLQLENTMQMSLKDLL
# Chain of Pyruvate kinase PKM (Homo sapiens) (P14618 whole entry, looked up): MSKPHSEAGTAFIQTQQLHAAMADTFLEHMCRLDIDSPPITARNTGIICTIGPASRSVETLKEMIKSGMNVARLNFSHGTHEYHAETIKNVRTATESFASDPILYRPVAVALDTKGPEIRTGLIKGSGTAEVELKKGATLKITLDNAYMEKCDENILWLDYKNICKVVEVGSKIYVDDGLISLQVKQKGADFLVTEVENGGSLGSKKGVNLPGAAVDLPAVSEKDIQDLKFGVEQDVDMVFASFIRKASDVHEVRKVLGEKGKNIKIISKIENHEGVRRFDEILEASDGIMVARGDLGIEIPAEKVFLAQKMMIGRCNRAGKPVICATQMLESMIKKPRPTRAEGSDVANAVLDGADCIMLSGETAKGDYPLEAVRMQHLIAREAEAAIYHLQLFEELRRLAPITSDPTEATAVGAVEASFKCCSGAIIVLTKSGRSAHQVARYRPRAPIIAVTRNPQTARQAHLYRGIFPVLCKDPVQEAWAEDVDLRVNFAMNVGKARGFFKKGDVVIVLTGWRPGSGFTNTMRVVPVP
# Chain of DNA repair nuclease/redox regulator APEX1 (Homo sapiens) (P27695 whole entry, looked up): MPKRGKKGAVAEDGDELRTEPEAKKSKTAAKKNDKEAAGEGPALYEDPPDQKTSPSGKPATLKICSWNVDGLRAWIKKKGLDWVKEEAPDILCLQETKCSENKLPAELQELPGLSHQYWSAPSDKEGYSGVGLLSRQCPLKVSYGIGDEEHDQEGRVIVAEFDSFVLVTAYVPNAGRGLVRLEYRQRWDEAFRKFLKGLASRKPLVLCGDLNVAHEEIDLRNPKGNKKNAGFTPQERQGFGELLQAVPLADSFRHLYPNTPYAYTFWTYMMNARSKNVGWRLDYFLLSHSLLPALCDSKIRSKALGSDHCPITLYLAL
# Chain of Cytochrome P450 2D6 (Homo sapiens) (P10635 whole entry, looked up): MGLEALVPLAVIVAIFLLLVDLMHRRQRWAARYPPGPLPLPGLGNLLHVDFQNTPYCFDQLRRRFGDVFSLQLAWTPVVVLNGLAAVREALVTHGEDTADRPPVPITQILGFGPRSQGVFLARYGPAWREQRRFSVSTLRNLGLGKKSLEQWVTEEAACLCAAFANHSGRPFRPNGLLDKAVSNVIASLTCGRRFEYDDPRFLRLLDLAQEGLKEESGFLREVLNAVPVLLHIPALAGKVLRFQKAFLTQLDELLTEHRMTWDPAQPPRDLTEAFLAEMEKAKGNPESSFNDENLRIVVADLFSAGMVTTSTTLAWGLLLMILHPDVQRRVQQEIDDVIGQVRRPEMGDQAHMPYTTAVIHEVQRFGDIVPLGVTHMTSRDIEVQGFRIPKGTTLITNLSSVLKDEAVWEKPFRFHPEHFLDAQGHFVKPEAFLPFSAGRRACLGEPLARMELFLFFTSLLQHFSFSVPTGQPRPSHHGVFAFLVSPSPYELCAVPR
# Chain of Guanine nucleotide-binding protein G(i) subunit alpha-1 (Homo sapiens) (P63096 whole entry, looked up): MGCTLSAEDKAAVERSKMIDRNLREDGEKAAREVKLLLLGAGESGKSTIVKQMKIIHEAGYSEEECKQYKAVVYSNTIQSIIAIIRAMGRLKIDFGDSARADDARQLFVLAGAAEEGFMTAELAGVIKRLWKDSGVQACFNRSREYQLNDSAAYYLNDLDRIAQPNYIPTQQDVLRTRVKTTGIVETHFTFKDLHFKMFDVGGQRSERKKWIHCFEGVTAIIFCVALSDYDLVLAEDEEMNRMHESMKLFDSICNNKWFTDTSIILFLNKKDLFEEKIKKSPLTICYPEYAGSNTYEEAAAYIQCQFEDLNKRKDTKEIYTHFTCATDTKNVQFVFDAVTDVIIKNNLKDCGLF
# Chain of Pyruvate kinase (Leishmania mexicana) (Q27686 2-499 E452W): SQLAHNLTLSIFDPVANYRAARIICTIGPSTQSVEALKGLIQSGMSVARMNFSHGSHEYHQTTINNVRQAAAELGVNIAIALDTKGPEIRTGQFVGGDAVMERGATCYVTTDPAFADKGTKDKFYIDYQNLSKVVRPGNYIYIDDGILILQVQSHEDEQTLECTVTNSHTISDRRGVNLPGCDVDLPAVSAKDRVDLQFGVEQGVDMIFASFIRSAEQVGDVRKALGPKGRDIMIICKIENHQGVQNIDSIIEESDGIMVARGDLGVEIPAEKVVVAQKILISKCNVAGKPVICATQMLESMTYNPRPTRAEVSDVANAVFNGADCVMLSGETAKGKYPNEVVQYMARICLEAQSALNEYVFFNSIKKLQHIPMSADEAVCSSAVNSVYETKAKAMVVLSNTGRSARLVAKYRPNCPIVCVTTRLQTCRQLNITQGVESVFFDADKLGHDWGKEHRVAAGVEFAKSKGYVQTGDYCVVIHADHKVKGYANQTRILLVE
compound,measurement,setting,value
O=Nc1c(-c2c(O)[nH]c3ccccc23)[nH]c2ccccc12,Potency,[1],200 nM (active) and 31.6 nM (active)
same,"activity change, negative = inhibition",[2],-23.6%
same,"activity, negative = inhibition",[3],-75% (active)
same,Potency,[4],> 46 µM
same,Potency,[5],> 46 µM
same,Potency,[6],3.16 µM (active)
same,outcome,[7],inactive
same,Potency,[8],7.94 µM (active)
same,Potency,[9],inactive
same,Potency,[10],31.6 µM (active)
same,Potency,[11],6.31 µM (active)
same,Potency,[12],12.6 µM (active)
same,Potency,[13],inactive
same,outcome,[14],inactive
same,outcome,[15],inactive
same,Potency,[16],inactive
same,Potency,[17],1.26 µM (active)
same,Potency,[18],0.708 µM (active)
same,Potency,[19],0.355 µM (active)

# Source: PubChem BioAssay (NCATS)
